# Source: the supplement of paper PMC9135407
# Several values for one entry are separate records, joined by “and”; a condition that tells them apart may be missing. Equal values may be shown once. Where a name gives a salt, the structure may show the parent alone. The campaign covered roughly 5,800 compounds. About 620 (11%) showed activity. What follows is part of a selection rich in actives, with near analogues and random picks from the rest. A number with no mark means an inactive call.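 The calls were made as follows: active = score above a cut-off or among the top three wells of a plate; in these data no inactive exceeds 0.85.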
# System: primary human hepatic stellate cells (donor 1)
# Assay: scaled lipid accumulation score (0 = DMSO-like, 1 = nortriptyline-like); higher = stronger HSC inactivation (lipid re-accumulation), active = hit call of the paper
# Details: 48 h
# [1] = library stock concentration: 10 mM
# [2] = library stock concentration: 6.4 mM
# [3] = library stock concentration: 3.33 mM
# [4] = library stock concentration: 80 uM
# [5] = library stock concentration: 400 uM
# [6] = library stock concentration: 2 mM
# [7] = library stock concentration: 1 mM
# [8] = library stock concentration: 100 uM
smiles,measurement,setting,value
CC1CC(OC(=O)C(O)c2ccccc2)CC(C)(C)N1C (configuration not stated) [Eucatropine hydrochloride],scaled lipid accumulation score,,≤ 0
same,scaled lipid accumulation score,library stock concentration: 6.1 mM,≤ -0.001
same,scaled lipid accumulation score,[1],≤ 0
CC1O[C@H](O[C@]2(O[C@H]3CC[C@@]4(C)C(=CC[C@H]5[C@@H]6C[C@H]7[C@H]([C@H](C)[C@H]8CC[C@H](C)CN87)[C@@]6(C)CC[C@@H]54)C3)C[C@@H](O[C@@H]3OC(CO)[C@@H](O)[C@@H](O)C3O)[C@@H](O)C(CO)O2)C(O)[C@@H](O)[C@H]1O (stereo partly drawn) [Solanine alpha],scaled lipid accumulation score,,≤ 0
Cc1ccc(NC(=O)NCCSCc2ccc(CN(C)C)o2)cc1Cl,scaled lipid accumulation score,[1],0.931 (active)
CNC(=C[N+](=O)[O-])NCCSCc1ccc(CN(C)C)o1 [Ranitidine hydrochloride],scaled lipid accumulation score,,≤ 0
same,scaled lipid accumulation score,[1],≤ 0 and ≤ -0.006
CNC(=C[N+](=O)[O-])NCCSCc1ccc(CN(C)C)o1 [Ranitidine HCl],scaled lipid accumulation score,[2],≤ 0
CNC(=C[N+](=O)[O-])NCCSCc1ccc(CN(C)C)o1 [Ranitidine],scaled lipid accumulation score,[3],≤ 0
same,scaled lipid accumulation score,[2],≤ 0
same,scaled lipid accumulation score,[1],0.049 and ≤ 0
Cc1cc(NC(=O)c2cccc(NC(=O)C=CCN(C)C)c2)ccc1Nc1nccc(-c2cccnc2)n1,scaled lipid accumulation score,[3],1.08 (active)
same,scaled lipid accumulation score,[1],1.02 (active)
CN(C)C/C=C/C(=O)Nc1ccc(C(=O)Nc2cccc(Nc3nccc(-c4cccnc4)n3)c2)cc1,scaled lipid accumulation score,[1],1.15 (active)
CN(C)C/C=C/C(=O)Nc1cccc(Nc2ncc3c(n2)N(C)c2ccccc2C(=O)N3C)c1,scaled lipid accumulation score,[4],≤ -0.009
same,scaled lipid accumulation score,[5],0.1
same,scaled lipid accumulation score,[6],0.846
same,scaled lipid accumulation score,[1],0.566
CN(C)C/C=C/C(=O)Nc1ccc(C(=O)Nc2cccc(Nc3ncc(Cl)c(-c4c[nH]c5ccccc45)n3)c2)cc1,scaled lipid accumulation score,[4],0.587
same,scaled lipid accumulation score,[5],0.669
same,scaled lipid accumulation score,[6],0.638
same,scaled lipid accumulation score,[1],0.41
C[C@@H]1CC2C3C[C@H](F)C4=CC(=O)C=C[C@]4(C)[C@@]3(F)[C@@H](O)C[C@]2(C)[C@@]1(O)C(=O)COC(=O)C(C)(C)C (some centres not stated) [Flumethazone pivalate],scaled lipid accumulation score,library stock concentration: 4 mM,0.012
same,scaled lipid accumulation score,[1],≤ 0
"c1ccc2c(-c3ccncc3)c[nH]c2c1 [Rho Kinase Inhibitor III, Rockout]",scaled lipid accumulation score,[3],≤ 0
COc1ccc(-c2ccc3cc(C(=O)O)ccc3c2)cc1C12CC3CC(CC(C3)C1)C2 [Adapalene],scaled lipid accumulation score,[3],≤ 0
same,scaled lipid accumulation score,[1],≤ 0
COc1ccc(-c2ccc3cc(C(=O)O)ccc3c2)cc1C12CC3CC(CC(C3)C1)C2,scaled lipid accumulation score,[1],0.008
COc1cc(-c2cc(-c3cccc(O)c3)cnc2N)cc(OC)c1OC,scaled lipid accumulation score,[3],≤ -0.009
same,scaled lipid accumulation score,[1],≤ 0
"CC(=O)NC(CC(=O)O)C(=O)O (racemic) [Aspartic acid, N-acetyl (R,S)]",scaled lipid accumulation score,,0.182
Cl.N/C(=N\Cc1ccccc1)NC(=O)c1nc(Cl)c(N)nc1N,scaled lipid accumulation score,library stock concentration: 14 mM,1.1 (active)
NC(=O)NC(=O)Cc1ccccc1 [Phenacemide],scaled lipid accumulation score,[1],≤ 0
Cl.N/C(=N\C(=O)c1nc(Cl)c(N)nc1N)NCc1ccc(Cl)cc1Cl,scaled lipid accumulation score,library stock concentration: 11.8 mM,0.876 (active)
Cl.N/C(=N\C(=O)c1nc(Cl)c(N)nc1N)NCc1ccccc1 [Benzamil hydrochloride],scaled lipid accumulation score,[1],1.09 (active)
N/C(=N\C(=O)c1nc(Cl)c(N)nc1N)NCc1ccccc1 [Benzamil],scaled lipid accumulation score,library stock concentration: 6.3 mM,0.287
N/C(=N\C(=O)c1nc(Cl)c(N)nc1N)NCc1ccccc1 [Benzamil hydrochloride],scaled lipid accumulation score,,0.168
N[C@H](Cc1ccccc1)C(=O)O [D-phenylalanine],scaled lipid accumulation score,[1],≤ -0.022
"CCCCC/C=C\CCCC/C=C\C/C=C\CCCC(=O)O [5(Z),8(Z),14(Z)-Eicosatrienoic Acid]",scaled lipid accumulation score,[7],≤ 0
CCCCC[C@H](O)/C=C/[C@@H]1[C@H](C/C=C\CCCC(=O)O)[C@@H](O)C[C@H]1O [8-iso Prostaglandin F2.alpha.],scaled lipid accumulation score,[7],≤ 0
CC(C)(C)n1nc(-c2cccc3ccccc23)c2c(N)ncnc21 [1-Naphthyl PP1],scaled lipid accumulation score,[1],0.016
"CC(C)(C)C#Cc1cc(N(C(=O)[C@H]2CC[C@H](C)CC2)[C@H]2CC[C@H](O)CC2)c(C(=O)O)s1 [VX-222 (VCH-222, Lomibuvir)]",scaled lipid accumulation score,[3],≤ 0
same,scaled lipid accumulation score,[1],0.047
Cc1c(O)c(=O)ccn1C,scaled lipid accumulation score,[1],≤ 0
O.O.O.O.O=C([O-])CC(O)(CC(=O)[O-])C(=O)[O-].[Li+].[Li+].[Li+] [Lithium citrate],scaled lipid accumulation score,library stock concentration: 9.5 mM,≤ 0
same,scaled lipid accumulation score,[1],0.016
CCCCC/C=C\C\C=C/C=C/C=C/CC(=O)CCCC(=O)O [5-Ketoeicosatetraenoic acid],scaled lipid accumulation score,[8],≤ -0.021
CC(C)NCC(O)COc1ccccc1-n1cccc1 (configuration not stated) [Isamoltane hemifumarate],scaled lipid accumulation score,[1],0.25
CCCCCC=CCC=CCC=CCC=CCCCC(=O)SCC(O)CO (configuration not stated) [Arachidonoyl-1-thio-Glycerol],scaled lipid accumulation score,[7],0.021
CC(C)(Oc1ccc(Cl)cc1)C(=O)OCCOC(=O)c1cccnc1 [Etofibrate],scaled lipid accumulation score,[3],≤ 0
same,scaled lipid accumulation score,[1],≤ -0.001
C[C@@H]1C[C@H]2[C@@H]3CCC4=CC(=O)C=C[C@]4(C)[C@@]3(F)[C@@H](O)C[C@]2(C)[C@@]1(O)C(=O)CO [Dexamethasone],scaled lipid accumulation score,library stock concentration: 5.1 mM,≤ -0.006 and ≤ -0.001
same,scaled lipid accumulation score,[1],≤ 0 and ≤ -0.006
same,scaled lipid accumulation score,library stock concentration: 12.7 mM,0.007
C[C@@H]1C[C@H]2[C@@H]3CCC4=CC(=O)C=C[C@]4(C)[C@@]3(F)[C@@H](O)C[C@]2(C)[C@@]1(O)C(=O)CO [Dexamethasone (DHAP)],scaled lipid accumulation score,[3],0.017
same,scaled lipid accumulation score,[1],≤ 0
CN(C)CC/C=C1/c2ccccc2Sc2ccc(Cl)cc21 [Chlorprothixene hydrochloride],scaled lipid accumulation score,library stock concentration: 5.7 mM,0.756
same,scaled lipid accumulation score,[1],0.429 and 0.701
CN(C)CC/C=C1\c2ccccc2Sc2ccc(Cl)cc21.Cl [Chlorprothixene hydrochloride],scaled lipid accumulation score,,0.902 (active)
CN(C)CC/C=C1\c2ccccc2CSc2ccccc21 [Dosulepin hydrochloride],scaled lipid accumulation score,,0.845
CN(C)CCC=C1c2ccccc2Sc2ccc(Cl)cc21 [Chlorprothixene],scaled lipid accumulation score,[1],1.03 (active)
CN(C)CC/C=C1/c2ccccc2Sc2ccc(Cl)cc21 [Chlorprothixene],scaled lipid accumulation score,[3],0.345
C[C@@H]1O[C@@H]1P(=O)(O)O [Phosphomycin disodium],scaled lipid accumulation score,[1],≤ -0.055
C[C@@H]1O[C@@H]1P(=O)(O)O [Fosfomycin],scaled lipid accumulation score,[1],≤ 0
CCN1C(=CC(C)=O)Sc2ccc(OC)cc21,scaled lipid accumulation score,[3],≤ -0.009
same,scaled lipid accumulation score,[1],≤ 0
CCCCCCCCCCC(C)(C)C(=O)Nc1c(OC)cc(OC)cc1OC,scaled lipid accumulation score,[1],0.164 and ≤ -0.001
CC/C=C/C/C=C/C/C=C/C/C=C/CCCCC(=O)OC [Stearidonic Acid methyl ester],scaled lipid accumulation score,[7],0.048
O=C(c1cn(Cc2cncn2Cc2ccc(Br)cc2)cc1-c1cccc2ccccc12)N1CCOCC1,scaled lipid accumulation score,[3],≤ -0.003
same,scaled lipid accumulation score,[1],0.723
CNCc1ccc(-c2[nH]c3cc(F)cc4c3c2CCNC4=O)cc1,scaled lipid accumulation score,[3],0.213
CNCc1ccc(-c2[nH]c3cc(F)cc4c3c2CCNC4=O)cc1.O=P(O)(O)O,scaled lipid accumulation score,[1],1.47 (active)
CNCc1ccc(-c2[nH]c3cc(F)cc4c3c2CCNC4=O)cc1.O=P(O)(O)O [Rucaparib],scaled lipid accumulation score,[1],1.12 (active)
CNCc1ccc(-c2[nH]c3cc(F)cc4c3c2CCNC4=O)cc1 [Rucaparib],scaled lipid accumulation score,[4],≤ 0
same,scaled lipid accumulation score,[5],≤ 0
same,scaled lipid accumulation score,[6],0.588
CCCCCCCCCCCCCCCCCCCCCCC(=O)OCC [Ethyl Tricosanoate],scaled lipid accumulation score,[7],≤ 0
CCCCCCCCCSCCCCCCCC(=O)O [9-Thiastearic Acid],scaled lipid accumulation score,[7],0.031
CN1CCc2nc(C(=O)N[C@@H]3C[C@@H](C(=O)N(C)C)CC[C@@H]3NC(=O)C(=O)Nc3ccc(Cl)cn3)sc2C1 [Edoxaban],scaled lipid accumulation score,[3],≤ -0.009
same,scaled lipid accumulation score,[1],0.008
CC(=O)N[C@@H](Cc1c[nH]c2ccccc12)C(=O)O [Acetyltryptophan],scaled lipid accumulation score,[1],≤ 0
COc1cc(C(O)C(=O)O)ccc1O (configuration not stated),scaled lipid accumulation score,[1],≤ -0.036
c1nc(CC2CCNCC2)c[nH]1 [Immepip dihydrobromide],scaled lipid accumulation score,[1],0.011
CC/C=C/C[C@H](O)/C=C/[C@H]1[C@H](O)CC(=O)[C@@H]1C/C=C\CCCC(=O)O [17-trans Prostaglandin E3],scaled lipid accumulation score,[7],≤ 0
Cc1cnc(-c2cnc(NCCNc3ccc(C#N)cn3)nc2-c2ccc(Cl)cc2Cl)[nH]1,scaled lipid accumulation score,[4],0.041
same,scaled lipid accumulation score,[5],0.005
same,scaled lipid accumulation score,[6],0.182
same,scaled lipid accumulation score,[3],0.229
same,scaled lipid accumulation score,[1],0.814
Cc1c[nH]c(-c2cnc(NCCNc3ccc(C#N)cn3)nc2-c2ccc(Cl)cc2Cl)n1.Cl,scaled lipid accumulation score,[1],1.08 (active)
CCCCC[C@H](O)/C=C/[C@H]1C(=O)C[C@H](O)[C@@H]1C/C=C\CCCC(=O)NC(CO)CO [Prostaglandin D2 serinol amide],scaled lipid accumulation score,[7],≤ 0
"CCCCC/C=C\C/C=C\C/C=C\CC1OC1CCCC(=O)O (configuration not stated) [5,6-Epoxyeicosatrienoic acid]",scaled lipid accumulation score,[8],≤ -0.021
CC[C@@H]([C@H](C)O)n1ncn(-c2ccc(N3CCN(c4ccc(OC[C@@H]5CO[C@@](Cn6cncn6)(c6ccc(F)cc6F)C5)cc4)CC3)cc2)c1=O [Posaconazole] [listing 1 of 2 here],scaled lipid accumulation score,[3],0.134
CC[C@@H]([C@H](C)O)n1ncn(-c2ccc(N3CCN(c4ccc(OC[C@@H]5CO[C@@](Cn6cncn6)(c6ccc(F)cc6F)C5)cc4)CC3)cc2)c1=O [Posaconazole] [listing 2 of 2 here],scaled lipid accumulation score,[1],0.869 (active)
CCC(C)n1ncn(-c2ccc(N3CCN(c4ccc(OCC5COC(Cn6cncn6)(c6ccc(Cl)cc6Cl)O5)cc4)CC3)cc2)c1=O (configuration not stated) [Itraconazole],scaled lipid accumulation score,library stock concentration: 2.8 mM,≤ 0
same,scaled lipid accumulation score,[3],0.492
same,scaled lipid accumulation score,[1],0.522
